High-throughput results as filed in PubChem.
The list is not random: actives were taken first. Their share in the collection is about 3.3%.
VACV Venus inh: vaccinia inhibition (Venus reporter); actives 0.46% (n = 330,000); Vaccinia virus Venus reporter expression, fluorescence; Potency, µM (top dose mostly 36.5 µM), for the others: at the highest dose activity change, negative = inhibition, actives largely listed as inhibitors; AID 720580; calls by dose curve; tested in A549 cells; note: nearly all actives have a fitted effect of over 30% in size
Vaccinia mCherry: inhibitors of vaccinia virus infection (mCherry reporter signal). Vaccinia virus mCherry reporter infection, fluorescence. Potency, µM (titrated, usually from 36.5 µM), for the others: at the top dose activity change, negative = inhibition, most hits filed as inhibitors. actives 0.63% (n = 310,000); calls by dose curve; tested in A549 cells; note: nearly all actives have a fitted effect of over 35% in size
HCV inh: blocks hepatitis C virus. AID 651820. actives 3.4% (n = 340,000). Huh7.5.1 HCVcc-Cre infection, luciferase reporter, 44 h. Potency, µM (highest dose often 41.8 µM), for inactives: at the top dose activity change, negative = inhibition, actives largely listed as inhibitors; active = well fitted inhibition curve with a large enough effect; inconclusive = small, poorly fitted or top-dose-only effect, or another doubt; inactive = no such curve, though single readings can be large or run the other way
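1,000 cells/well; 4 h culture; + compound; + HCVcc-Cre (~0.5 moi); 44 h; luciferase substrate, RT 15 min; read 15 sec.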
The depositor's hits bear a star; i = inactive; ? = inconclusive; / = no result given; [ ] = another dose, or the depositor's remark. % is set by controls: 0 for no effect and ±100 for the full control effect; potency is the fitted concentration of half-maximal effect.

SMILES | VACV Venus inh | Vaccinia mCherry | HCV inh
CCc1ccc(NC(=O)C(C)OC(=O)c2c(C)nn(Cc3ccccc3)c2Cl)cc1 (stereo not drawn) | -3% | i | 11µM*
CCc1sc(-c2cc3cccc(OC)c3oc2=O)nc1-c1cc(C)ccc1C | -20% | 1% | /
Cc1nc(C)c(-c2csc(Nc3ccc(C(=O)O)c(O)c3)n2)s1 | / | / | 1%
Cc1ccc(C(=O)NC(=S)Nc2ccc(N3CCN(C(=O)c4ccco4)CC3)cc2)cc1 | -30% | -20% | 11µM*
COc1ccc(-c2ccnc(-n3ncc(C(=O)NCc4ccon4)c3C3CC3)n2)cc1F | ? | -15% | /
COc1ccc(Cl)cc1NC(=O)CN1c2ccccc2CC1C (stereo not drawn) | -6% | -14% | 8.9µM*
CC(=O)Nc1ccc(S(=O)(=O)N2CCN(CCCOc3ccccc3Cl)CC2)cc1 | / | / | 7%
Oc1cc(-c2nc3ccccc3s2)cc2c1OCCN(Cc1cccn1-c1ncccn1)C2 | -1% | -13% | /
CCCCn1c(N)c(N(Cc2ccccc2OC)C(=O)C(C)Oc2ccc(Cl)cc2)c(=O)[nH]c1=O (stereo not drawn) | -19% | -22% | -23%
COCc1oc2ccc(NS(=O)(=O)c3ccc(C)cc3)cc2c1C(=O)OC | -15%[7.34 µM] | -17%[7.34 µM] | /
Cc1cc(C)c(C#N)c(SCCS(=O)(=O)c2ccc(C(C)(C)C)cc2)n1 | 4.5µM* | 3.5µM* | ?
COc1cccc(NC(=O)c2cc(-c3ccncc3)nc3c(C)cc(C)cc23)c1 | -3% | -5% | 10µM*
COc1ccccc1CNC(=O)c1cccc(S(=O)(=O)N2CCN(C)CC2)c1 | 1% | 1% | 17%
Cc1noc(C)c1CSCC(=O)N1CCN(c2ccc([N+](=O)[O-])cc2)CC1 | ? | / | 11µM*
Cc1ccnc2ccc([N+](=O)[O-])cc12 | -6% | -14% | /
Cc1ccc(C(OCC(O)CN2CCCCC2)c2ccccc2)cc1 (stereo not drawn) | -7% | -22% | 7%
Cc1ccc(-c2nc(C(=O)NCCCN(C)C)cc3c2[nH]c2ccccc23)cc1 | ? | ? | 11µM*
COc1ccc(-c2nc3ccccc3o2)cc1NC(=O)c1ccc(OCC(C)C)cc1 | -12% | -12% | /
COc1ccc(C)cc1S(=O)(=O)N1CCC(C(=O)NCCC2=CCCCC2)CC1 | / | / | -9%
COc1ccc(N2CCN(C(=O)c3[nH]c4ccc(OC)cc4c3C)CC2)cc1 | -17% | -14% | 15%
Cc1cccc(N/N=C(\C(N)=O)C2=NC(C)(C)Cc3ccccc32)c1 | ? | ? | 11µM*
CC(C)(C)c1ccc(OCCC(=O)Nc2ccc(N3CCOCC3)cc2N2CCOCC2)cc1 | -26% | 13µM* | ?
O=C(CCBr)N1CCN(C(=O)CCBr)CC1 | -13% | -1% | /
O=C([C@@H]1CC=C[C@@H]2CCN(C3CC3)C(=O)[C@@H]21)N1CCOCC1 | -8% | -13% | /
N#CC1(NC(=O)CSc2nnc(Nc3ccccc3F)s2)CCCC1 | -7% | -10% | 5%
SMILES | VACV Venus inh | Vaccinia mCherry | HCV inh
Cc1ccc2nc(-c3ccncc3)cc(C(=O)NCc3ccccc3F)c2c1 | / | / | -21%
CN1CCN(c2nc(-c3cccc([N+](=O)[O-])c3)nc3ccccc23)CC1 | -14% | -7% | ?
O=C(NC1CCS(=O)(=O)C1)c1ccc(Br)o1 (stereo not drawn) | -1% | i | 11%
Cc1ccccc1NC(=O)CSc1nnc(-c2ccccn2)o1 | -9% | -10% | 16%
COCCCNc1nc(-c2ccncc2)nc2ccccc12 | -11% | -16% | 11µM*
Nc1cnccn1 | -4% | -7% | /
C#CCOCCOCCOCCNc1nc(N2CCN(C(=O)CCCCCCCCCCNC(=O)[C@H]([C@@H](C)CC)n3cc(CCCCN=C(N)N)nn3)CC2)nc(N2CCN(C(=O)CCCCCCCCCCNC(=O)[C@H](CO)n3cc(CCCCCN)nn3)CC2)n1 | 7.1µM* | ? | ?
CCN1CCN(C(=O)c2cc(COc3ccc(F)cc3F)on2)[C@@H](C)C1=O | -12% | -12% | 11µM*
Cc1cc(NS(=O)(=O)c2ccc(NC(=O)c3cc(-c4cccnc4)nc4ccc(Cl)cc34)cc2)no1 | / | / | 52%
CSCCC(NC(=O)c1ccccc1)C(=O)N1CCN(C(C)=O)CC1 (stereo not drawn) | -8% | -11% | 7%
CC1=C(C(=O)OCc2ccccc2)N2C(=O)[C@@H](NC(=O)OCc3ccccc3)[C@H]2SC1 | -13% | i | /
Cc1sc(N)nc1-c1ccc(Oc2ccccc2)cc1 | / | / | 14µM*
NC/C=C/C(=O)O | -15% | -2% | /
CCOc1ccc(C(=O)Nc2cccc3cccnc23)cc1 | -21% | -1% | 10%
C=CCN(c1ccccc1)S(=O)(=O)c1cc2c(cc1C)NC(=O)CO2 | / | / | -14%
O=C(NNc1ccccc1C(F)(F)F)c1sccc1Cl | -12% | -20% | /
COc1ccc(C)cc1NC(=O)CCNS(=O)(=O)c1ccc2c(c1)CCC(=O)N2 | / | / | 0%
CC(=O)Nc1ccc(-c2cc(C(=O)O)c3c(-c4ccccc4)[nH]nc3n2)cc1 | -2% | 4% | /
CC1CCCN1c1ccnc2cc(Cl)ccc12 (stereo not drawn) | -8% | -13% | ?
COc1ccc(S(=O)(=O)Nc2ccccc2C(=O)N2CCOCC2)cc1Br | -11% | -25% | 42%
Clc1ccc(-c2nnc(Sc3nc4ccccc4o3)c3ccccc23)cc1 | ? | 14µM* | -28%
CCc1ccc(OCC(=O)N/N=C(\C)c2ccc3c(c2)OCCO3)cc1 | -14% | i | -4%
Cc1cccnc1-c1cccc2c1OC(CNC(=O)C(=O)c1ccccc1)C2 (stereo not drawn) | -13% | -14% | /
NNC(=O)c1ccccc1OCc1ccccc1 | / | / | -6%
Cc1ccc(C(=O)Nc2ccccn2)cc1S(=O)(=O)N1CCOCC1 | -15% | -19% | 10%
SMILES | VACV Venus inh | Vaccinia mCherry | HCV inh
CN(C(=O)COC(=O)c1c2c(nc3ccccc13)/C(=C/c1cccc([N+](=O)[O-])c1)CCC2)C1CCS(=O)(=O)C1 (stereo not drawn) | -24% | -15% | 1.8µM*
Cc1cccc(CCNC(=O)c2cc(S(=O)(=O)N3CCCC3)cn2C)c1 | -13% | i | 8.9µM*
Cc1ccc(OC(C)C(=O)N2CCN(CCc3ccccn3)CC2)cc1C (stereo not drawn) | -7% | -12% | /
Cn1c(SSc2ccc(-c3cccnc3)n2C)ccc1-c1cccnc1 | ? | 13µM* | -17%
Cc1cccc(C(=O)Nc2c(C(=O)NCc3ccc(Cl)cc3)sc3nc(C)cc(C)c23)c1 | -5%[7.34 µM] | -15%[7.34 µM] | /
COc1ccc(CC(=O)Nc2cc(S(=O)(=O)N3CCOCC3)ccc2N2CCCC2)cc1OC | -10% | -13% | 8%
C/C(=N\NC(=O)c1ccc(F)cc1)c1ccccn1 | ? | ? | 2.5µM*
Clc1cccc(N2CCN(c3c4c(nc5nncn35)CCC4)CC2)c1 | -28% | ? | /
CC(C)Oc1ccc(C(=O)Nc2nonc2-c2ccc(OC(C)C)cc2)cc1 | -21% | -16% | /
CCOC(=O)N1CCN(C(=O)c2cc(COc3ccc(F)cc3F)on2)CC1 | -15% | -15% | -9%
